As usually defined, the AC50 is the midpoint of the concentration-response curve, whichever way the signal moves.

Results filed as inconclusive are left out. Calls of active or inactive are those of the source. The calls were made as follows: active = hit-call score of the fitted dose curve at least 0.9, where 1 is the maximum; inconclusive = response in the unintended direction; inactive = score below 0.9.

Sequence of Steroid hormone receptor ERR1 (Homo sapiens) (P11474 whole entry, looked up, the tested form may be a part): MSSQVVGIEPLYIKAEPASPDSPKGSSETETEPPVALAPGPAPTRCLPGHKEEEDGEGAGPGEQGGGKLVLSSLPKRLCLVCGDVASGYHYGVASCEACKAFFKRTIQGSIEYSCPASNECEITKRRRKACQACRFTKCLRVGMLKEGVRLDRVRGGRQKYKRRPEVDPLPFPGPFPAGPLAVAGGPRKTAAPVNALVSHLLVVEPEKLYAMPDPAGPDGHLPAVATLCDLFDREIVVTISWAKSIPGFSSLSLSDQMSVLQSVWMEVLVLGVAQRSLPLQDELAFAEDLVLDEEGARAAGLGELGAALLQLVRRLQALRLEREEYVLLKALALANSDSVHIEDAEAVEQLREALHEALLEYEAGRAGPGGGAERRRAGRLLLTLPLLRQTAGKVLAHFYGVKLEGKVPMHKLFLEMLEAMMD

The target in the first assay is Estrogen receptor (Homo sapiens) (UniProt P03372). The assay is described as follows: ATG_ERa_TRANS: Attagene TRANS-FACTORIAL HepG2 Assay for human Estrogen Receptor alpha (ERa) (AID 2282970). The note with it: HepG2 Attagene TRANS ERa GAL4 reporter, mRNA. The procedure, abridged: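 Multiplexed cell-based reporter format in HepG2: chimeric ERa-Gal4 protein drives GAL4-UAS reporter transcription. Fluorescent reporter mRNA quantified by capillary electrophoresis 24 hours after dosing; endpoint fitted as signal gain against DMSO.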
Sequence of Estrogen receptor (Homo sapiens) (P03372 whole entry, looked up, the tested form may be a part): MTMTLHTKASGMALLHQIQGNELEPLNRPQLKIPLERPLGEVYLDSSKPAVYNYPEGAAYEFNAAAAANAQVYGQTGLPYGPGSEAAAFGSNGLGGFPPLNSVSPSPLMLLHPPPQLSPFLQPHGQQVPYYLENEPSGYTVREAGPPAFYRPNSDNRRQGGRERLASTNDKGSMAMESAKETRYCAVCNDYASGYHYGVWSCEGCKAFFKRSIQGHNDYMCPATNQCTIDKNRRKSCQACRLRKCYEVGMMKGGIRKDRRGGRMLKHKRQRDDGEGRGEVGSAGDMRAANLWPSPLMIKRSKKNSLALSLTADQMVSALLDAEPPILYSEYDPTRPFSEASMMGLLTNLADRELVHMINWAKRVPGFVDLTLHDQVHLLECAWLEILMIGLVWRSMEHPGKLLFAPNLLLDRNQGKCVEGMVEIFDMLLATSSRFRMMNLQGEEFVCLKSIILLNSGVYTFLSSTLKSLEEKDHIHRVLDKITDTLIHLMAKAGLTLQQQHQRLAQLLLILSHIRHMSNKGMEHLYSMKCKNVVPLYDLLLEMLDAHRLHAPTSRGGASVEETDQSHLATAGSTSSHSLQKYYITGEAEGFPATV
In the case of `CCOC(=O)CCN(SN(C)C(=O)Oc1cccc2c1OC(C)(C)C2)C(C)C`, the compound was called inactive.
The same measure, in the same setting: in the case of `CCCCOC(=O)COC(=O)c1ccccc1C(=O)OCCCC` it was “inactive”.
Take `O=C1C=CC(=O)c2ccccc21`: the AC50 was 11.1 µM (active).
Turning to `OC[C@@H](O)[C@H]1O[C@@H]2O[C@H](C(Cl)(Cl)Cl)O[C@@H]2[C@H]1O`, the call was inactive.
On the same count and under the same terms, in the case of `CCC(C)(C#N)N=NC(C)(C#N)CC` (stereo not drawn) it was “inactive”.

A further assay concerns the target Steroid hormone receptor ERR1 (Homo sapiens) (UniProt P11474). The assay is described as follows: ATG_ERRa_TRANS: Attagene TRANS-FACTORIAL HepG2 Assay for human Estrogen-Related Receptor alpha (ERRa) (AID 2282971). The settings on record: HepG2 Attagene TRANS reporter, ERRa transactivation. The procedure, abridged:
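Signal gain relative to DMSO for an ERRa-Gal4 chimeric receptor, read as reporter mRNA by RT-PCR/capillary electrophoresis. Human HepG2 liver cells, transient multiplex reporter transfection, 24 h chemical exposure.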
With `CCOC(=O)CCN(SN(C)C(=O)Oc1cccc2c1OC(C)(C)C2)C(C)C`, the call was inactive.
Turning to `CCCCOC(=O)COC(=O)c1ccccc1C(=O)OCCCC`, the result was inactive.
On the same count and under the same terms, in the case of `Clc1cccc(Cl)c1Cl` it was “inactive”; in that of `CCOP(=S)(OCC)O/N=C(\C#N)c1ccccc1`, “inactive”; in that of `N#Cc1ccccc1Cl`, “inactive”.
Still for that read-out and setting: in the case of `N#Cc1ccc(Cl)cc1` it was “inactive”; in that of `OC[C@@H](O)[C@H]1O[C@@H]2O[C@H](C(Cl)(Cl)Cl)O[C@@H]2[C@H]1O`, “inactive”.
On to `FC(F)OCC(F)(F)C(F)(F)F`, for which the outcome was inactive.
